Where “and” joins values, the source holds several entries; their conditions need not be identical. Identical values can stand only once. Out of some 5,500 compounds screened, about 2,000 (36%) were called active. Another 18% or so got no clear call; they are omitted. Rule as the data show it: active = normalized growth mostly below about 0.91 (no sharp cut-off); inconclusive = no clear call, values can overlap the other calls; inactive = mostly above about 0.92. This is one part of the list.
Experiment: chemical genetic growth profiling, strain panel (AID 1159580);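 also: tested at 20 µM; growth read once vehicle control cultures reached saturation at 30 °C; 1 = growth at the plate median or of vehicle wells; lower values mean less growth of the strain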
Details: S. cerevisiae deletion strains, growth OD

Measured: normalized growth

Cc1cc(=O)oc2c(O)c(O)ccc12
inactive: locus YAL021C, strain ccr4, active compounds read low 0.981 | locus YAL026C, strain drs2, active compounds read low 0.967 | locus YAL030W, strain snc1, active compounds read low 0.964 | locus YBL061C, strain skt5, active compounds read low 0.966 | locus YBR009C, strain hhf1, active compounds read low 0.966 | locus YBR021W, strain FUR4, active compounds read low 0.975 | locus YBR023C, strain chs3, active compounds read low 0.975 | locus YBR171W, strain sec66, active compounds read low 0.975 | locus YBR229C, strain ROT2, active compounds read low 1 | locus YBR231C, strain swc5, active compounds read low 0.978 | locus YBR279W, strain paf1, active compounds read low 0.973 | locus YCL011C, strain gbp2, active compounds read low 0.958 | locus YCL016C, strain dcc1, active compounds read low 0.972 | locus YCL029C, strain bik1, active compounds read low 0.999 | locus YCL061C, strain MRC1, active compounds read low 0.992 | locus YCL069W, strain vba3, active compounds read low 0.976 | locus YCR088W, strain abp1, active compounds read low 0.965 | locus YDL005C, strain med2, active compounds read low 0.958 | locus YDL035C, strain GPR1, active compounds read low 1.01 | locus YDL040C, strain nat1, active compounds read low 0.98 | locus YDL074C, strain BRE1, active compounds read low 0.993 | locus YDL101C, strain DUN1, active compounds read low 1.01 | locus YDL134C, strain PPH21, active compounds read low 1.02 | locus YDL185W, strain tfp1, active compounds read low 1 | locus YDL192W, strain arf1, active compounds read low 1 | locus YDR001C, strain nth1, active compounds read low 0.968 | locus YDR069C, strain doa4, active compounds read low 0.963 | locus YDR101C, strain arx1, active compounds read low 1.02 | locus YDR137W, strain rgp1, active compounds read low 0.94 | locus YDR150W, strain NUM1, active compounds read low 1.01 | locus YDR159W, strain sac3, active compounds read low 0.967 | locus YDR162C, strain NBP2, active compounds read low 1.02 | locus YDR195W, strain ref2 0.913 | locus YDR297W, strain sur2, active compounds read low 0.979 | locus YDR318W, strain mcm21, active compounds read low 0.993 | locus YDR334W, strain swr1, active compounds read low 0.968 | locus YDR335W, strain msn5, active compounds read low 0.981 | locus YDR388W, active compounds read low 0.994 | locus YDR392W, strain spt3, active compounds read low 0.973 | locus YDR502C, strain sam2, active compounds read low 1 | locus YEL003W, strain gim4, active compounds read low 0.976 | locus YEL037C, strain rad23, active compounds read low 0.934 | locus YEL061C, strain CIN8 (second series), active compounds read low 0.952 | locus YEL061C, strain CIN8, active compounds read low 1 | locus YER015W, strain faa2, active compounds read low 1 | locus YER016W, strain bim1, active compounds read low 0.986 | locus YER110C, active compounds read low 0.993 | locus YER111C, strain swi4, active compounds read low 0.957 | locus YER155C, strain BEM2 (second series), active compounds read low 0.987 | locus YER155C, strain BEM2, active compounds read low 1.01 | locus YER167W, strain BCK2, active compounds read low 1.01 | locus YFR010W, strain ubp6, active compounds read low 0.947 | locus YGL078C, strain dbp3, active compounds read low 1 | locus YGL086W, strain mad1, active compounds read low 0.991 | locus YGL167C, strain pmr1, active compounds read low 0.943 | locus YGL173C, strain kem1, active compounds read low 0.987 | locus YGL227W, strain vid30, active compounds read low 0.962 | locus YGL240W, strain doc1, active compounds read low 0.979 | locus YGL248W, strain PDE1, active compounds read low 1.01 | locus YGL253W, strain hxk2, active compounds read low 0.974 | locus YGR135W, strain pre9, active compounds read low 0.988 | locus YGR229C, strain SMI1, active compounds read low 1 | locus YGR252W, strain gcn5, active compounds read low 0.977 | locus YHR013C, strain ard1, active compounds read low 0.942 | locus YHR027C, strain rpn1, active compounds read low 0.973 | locus YHR030C, strain SLT2, active compounds read low 1 and 0.999 | locus YHR079C, strain IRE1 (second series), active compounds read low 1 | locus YHR079C, strain IRE1, active compounds read low 0.983 | locus YHR094C, strain hxt1, active compounds read low 1.02 | locus YHR129C, strain ARP1, active compounds read low 1 | locus YHR142W, strain chs7, active compounds read low 0.973 | locus YHR200W, strain rpn10, active compounds read low 1.02 | locus YIL066C, strain RNR3, active compounds read low 1.02 | locus YIL073C, strain SPO22, active compounds read low 1.03 | locus YIL125W, strain kgd1, active compounds read low 0.975 | locus YIR030C, strain dcg1, active compounds read low 1 | locus YJL092W, strain hpr5, active compounds read low 0.978 | locus YJL095W, strain BCK1 (second series), active compounds read low 0.988 | locus YJL095W, strain BCK1, active compounds read low 0.98 and 0.997 | locus YJL115W, strain asf1, active compounds read low 0.975 | locus YJL129C, strain trk1, active compounds read low 0.972 | locus YJL134W, strain LCB3, active compounds read low 1.01 | locus YJL154C, strain vps35, active compounds read low 0.976 | locus YJL164C, strain tpk1, active compounds read low 0.985 | locus YJL166W, strain qcr8, active compounds read low 1 | locus YJL168C, strain set2, active compounds read low 0.993 | locus YJL187C, strain SWE1 (second series), active compounds read low 1 | locus YJL187C, strain SWE1, active compounds read low 0.976

From PubChem BioAssay AID1159580 (chemical genetic matrix, 2015)
